The campaign covered roughly 360,000 compounds. About 1,300 (0.36%) were called active. This is one part of a sample in which actives are shown more often than they occur. A number with no mark means an inactive call.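 Rule for the calls: active = corrected activity change at or below -50% at 5 µM; inactive = the rest.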
Experiment: cytotoxicity in KKLEB CF airway cells, primary screen, cytotoxicity control for CF NF-kB inhibitor project, cell-based, uHTS, fluorescence assay plates (AID 602141)
Conditions: KKLEB CF airway cells viability, ATPlite luminescence, overnight; at 5 µM; hits give low values; cells stimulated with P. aeruginosa culture filtrate

**Q.** With O=C(NCCN1C(=O)S/C(=C\c2cccnc2)C1=O)c1ccc(S(=O)(=O)N2CCCC2)cc1 as the compound, how does the activity change (cytotoxicity) read?
**A.** Its activity change (cytotoxicity) is -6.2%.

**Q.** With CC1=CCC2C(=O)N(c3cccc(C(=O)NC(C)c4ccccc4)c3)C(=O)C2C1 (stereo not given) as the compound, how does the activity change (cytotoxicity) read?
**A.** The activity change (cytotoxicity) was -1.1%.

**Q.** For CN1c2ccc(C=O)c3c(C=O)ccc(c23)N(C)C1(C)C, which activity change (cytotoxicity) is on record?
**A.** Its activity change (cytotoxicity) is -67.5% (active).

**Q.** Which activity change (cytotoxicity) does the source give for COc1ccccc1NC(=O)C1CCN(C(=O)c2ccc(C(C)(C)C)cc2)CC1 here?
**A.** The activity change (cytotoxicity) was 3.1%.

**Q.** With COc1ccc(C(=O)Nc2ccccc2C(=O)N/N=C/c2ccc(O)c(OC)c2)cc1 as the compound, how does the activity change (cytotoxicity) read?
**A.** The activity change (cytotoxicity) was -87.3% (active).

**Q.** For COc1c(C=O)c(CCN(C)C(=O)c2ccc(F)cc2)cc2c1OCO2, which activity change (cytotoxicity) is on record?
**A.** Its activity change (cytotoxicity) is -9%.

**Q.** Which activity change (cytotoxicity) does the source give for O=C(NCC(=O)N1CCN(c2ccccc2F)CC1)c1cccs1 here?
**A.** Its activity change (cytotoxicity) is 10.7%.

**Q.** With COc1cccc(C(=O)Oc2cc(C)[nH]c(=O)c2[N+](=O)[O-])c1 as the compound, how does the activity change (cytotoxicity) read?
**A.** The activity change (cytotoxicity) was 0.5%.

**Q.** Which activity change (cytotoxicity) does the source give for O=C(NCCCN1CCCCC1)C1CC(=O)N(CCc2ccccc2)C1 (stereo not given) here?
**A.** The activity change (cytotoxicity) was -3.7%.

**Q.** For COCCN(C(=S)Nc1ccccc1OC)C1CCN(C(C)C)CC1, which activity change (cytotoxicity) is on record?
**A.** The activity change (cytotoxicity) was -3.5%.

**Q.** Which activity change (cytotoxicity) does the source give for COc1ccc(/C=C/C(=O)NC(=S)N2CCCC(C(N)=O)C2)cc1 (stereo not given) here?
**A.** Its activity change (cytotoxicity) is -10.3%.

**Q.** Which activity change (cytotoxicity) does the source give for CC(=O)Nc1ccc(NC(=O)CC2CCCC2)cc1 here?
**A.** The activity change (cytotoxicity) was 6.6%.

**Q.** For O=C(Nc1nc(-c2ccncc2)cs1)C1COc2ccccc2O1 (stereo not given), which activity change (cytotoxicity) is on record?
**A.** Its activity change (cytotoxicity) is -70.7% (active).

**Q.** For COc1ccc(-c2c(C#Cc3ccsc3)c3cc(-c4ccc(CN5CCOCC5)cc4)ccc3n2C)cc1, which activity change (cytotoxicity) is on record?
**A.** Its activity change (cytotoxicity) is -4.5%.

**Q.** With COC(=O)c1sc(NC(=O)c2ccc(OC)cc2OC)nc1C as the compound, how does the activity change (cytotoxicity) read?
**A.** The activity change (cytotoxicity) was -66.8% (active).

**Q.** Which activity change (cytotoxicity) does the source give for Nc1ncnc2c1ncn2[C@@H]1O[C@H](C(=O)NS(=O)(=O)c2c(Cl)nc3sccn23)[C@@H](O)[C@H]1O here?
**A.** The activity change (cytotoxicity) was -8.7%.

**Q.** Which activity change (cytotoxicity) does the source give for O=[N+]([O-])/C=C1\CCCCCN1 here?
**A.** The activity change (cytotoxicity) was -1.7%.

**Q.** For CC(C)OC(=O)c1ccc(NCc2cc(O)ccc2O)cc1Cl, which activity change (cytotoxicity) is on record?
**A.** The activity change (cytotoxicity) was -51.3% (active).

**Q.** With O=C(Nc1cc(S(=O)(=O)N2CCCCC2)ccc1Cl)C1COc2ccccc2O1 (stereo not given) as the compound, how does the activity change (cytotoxicity) read?
**A.** The activity change (cytotoxicity) was -14%.

**Q.** With Cc1ccc(S(=O)(=O)N2CCCCC2)cc1NC(=O)CCNC(=O)c1ccccc1Cl as the compound, how does the activity change (cytotoxicity) read?
**A.** The activity change (cytotoxicity) was 1.6%.

**Q.** Which activity change (cytotoxicity) does the source give for CCOc1ccc(C(=O)NC(C(=O)NCc2ccccn2)C(C)C)cc1 (stereo not given) here?
**A.** Its activity change (cytotoxicity) is -1.5%.

**Q.** With O=C(Nc1nnc(-c2ccc(F)cc2)s1)c1c(F)cccc1Cl as the compound, how does the activity change (cytotoxicity) read?
**A.** The activity change (cytotoxicity) was 7.4%.

**Q.** With CCN(CC)CCn1c(/N=C/c2cc(Br)ccc2O)nc2ccccc21 as the compound, how does the activity change (cytotoxicity) read?
**A.** Its activity change (cytotoxicity) is 2.8%.

**Q.** With O=C(C=CC(=O)Nc1ccc(F)cc1F)Nc1ccc(F)cc1F as the compound, how does the activity change (cytotoxicity) read?
**A.** Its activity change (cytotoxicity) is -11%.

**Q.** For Cc1ccc(S(=O)(=O)N(CC(=O)Nc2cccc([N+](=O)[O-])c2)Cc2ccc(Cl)cc2)cc1, which activity change (cytotoxicity) is on record?
**A.** The activity change (cytotoxicity) was 10.5%.
